Data taken from PubChem BioAssay (EPA / NIEHS).
Where “and” joins values, the source holds several entries; their conditions need not be identical. Equal values may be shown once. More than one record can exist for a structure, and the calls need not agree. Calls of active or inactive are those of the source. Rule for the calls: active = hit-call score of the fitted dose curve at least 0.9, where 1 is the maximum; inactive = score below 0.9.

Experiments:
[1] = BSK_CASM3C_SRB: Viability Assessment in the BioMAP Diversity Plus: CASM3C Assay (AID 2283050); conditions: primary human coronary artery smooth muscle cells;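 note: total protein by SRB staining as cytotoxicity measure in parallel cultures; cells exposed to compound for 24 h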
[2] = read-out: Thrombomodulin, THBD (gene 7056); assay: BSK_CASM3C_Thrombomodulin: BioMAP Diversity Plus: CASM3C Assay for Thrombomodulin Biomarker Activity (AID 2283051); conditions: primary human coronary artery smooth muscle cells; actives raise or lower the signal;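 note: thrombomodulin protein level measured by ELISA 24 h after dosing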
[3] = read-out: Tissue Factor, F3 (gene 2152); assay: BSK_CASM3C_TissueFactor: BioMAP Diversity Plus: CASM3C Assay for Tissue Factor Biomarker Activity (AID 2283052); conditions: primary human coronary artery smooth muscle cells; actives raise or lower the signal;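 note: cell surface tissue factor protein level read by ELISA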
[4] = read-out: Interferon-gamma inducible Protein 10 (IP10), CXCL10 (gene 3627); assay: BSK_hDFCGF_IP10: BioMAP Diversity Plus: hDFCGF Assay for Interferon-gamma inducible Protein 10 (IP10) Biomarker Activity (AID 2283053); conditions: primary human foreskin fibroblasts; actives raise or lower the signal
Method in brief: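 IP-10 levels, quantified by ELISA, are taken from human foreskin fibroblast cultures 24 h after chemical treatment, with DMSO serving as negative control and baseline for bidirectional analysis.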

[5] = read-out: Urokinase-type plasminogen activator receptor (uPAR), PLAUR (gene 5329); assay: BSK_CASM3C_uPAR: BioMAP Diversity Plus: CASM3C Assay for Urokinase-type plasminogen activator receptor (uPAR) Biomarker Activity (AID 2283054); conditions: primary human coronary artery smooth muscle cells; actives raise or lower the signal;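 note: cell-surface uPAR protein level quantified by ELISA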
[6] = read-out: Vascular cell adhesion molecule 1 (VCAM1), VCAM1 (gene 7412); assay: BSK_CASM3C_VCAM1: BioMAP Diversity Plus: CASM3C Assay for Vascular cell adhesion molecule 1 (VCAM1) Biomarker Activity (AID 2283055); conditions: primary human coronary artery smooth muscle cells; actives raise or lower the signal;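 note: VCAM-1 protein level quantified by ELISA on the cells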
[7] = read-out: Collagen III, COL3A1 (gene 1281); assay: BSK_hDFCGF_CollagenIII: BioMAP Diversity Plus: hDFCGF Assay for Collagen III Biomarker Activity (AID 2283056); conditions: primary human foreskin fibroblasts; actives raise or lower the signal
Method in brief: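 ELISA read-out of collagen III from human skin fibroblast cultures sampled 24 h post-dosing. Values were derived by bidirectional fitting relative to the DMSO vehicle control.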

[8] = read-out: Epidermal growth factor receptor (EGFR), EGFR (gene 1956); assay: BSK_hDFCGF_EGFR: BioMAP Diversity Plus: hDFCGF Assay for Epidermal growth factor receptor (EGFR) Biomarker Activity (AID 2283057); conditions: primary human foreskin fibroblasts; actives raise or lower the signal
Method in brief: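 Measured by ELISA: EGFR levels on primary human foreskin fibroblasts 24 h after chemical treatment, analysed relative to DMSO with bidirectional fitting.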

[9] = BSK_hDFCGF_Proliferation: Cell Proliferation Assessment in the BioMAP Diversity Plus: hDFCGF Assay (AID 2283059); conditions: primary human foreskin fibroblasts;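 note: curves fitted for both rise and fall of signal versus DMSO baseline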
Method in brief: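 Sub-confluent human foreskin fibroblast cultures receive test chemical […]. Relative cell number is quantified by sulforhodamine B staining (0.1%, after 10% TCA fixation) at 560 nm, with bidirectional fitting referenced to DMSO.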

[10] = read-out: Interleukin-8 (IL8), CXCL8 (gene 3576); assay: BSK_hDFCGF_IL8: BioMAP Diversity Plus: hDFCGF Assay for Interleukin-8 (IL8) Biomarker Activity (AID 2283058); conditions: primary human foreskin fibroblasts; actives raise or lower the signal
Method in brief: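 Cells used are human skin primary fibroblasts. Chemical is added, cultures run 24 h, then IL-8 is quantified by ELISA, and gain or loss versus DMSO control is fitted in both directions.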

Measured: AC50

O=S(=O)(F)C(F)(F)C(F)(F)C(F)(F)C(F)(F)C(F)(F)C(F)(F)C(F)(F)C(F)(F)F
inactive: [1] | [2] | [3] | [4] | [5] | [6] | [7] | [8] | [9]

COC(=O)C(F)(F)C(F)(F)OC(F)(C(F)(F)F)C(F)(F)OC(F)=C(F)F (centres undefined)
inactive: [1] | [2] | [3] | [5] | [6] | [7] | [8] | [9]
active: [4] 5.35 µM and 2.92 µM | [9] 5.81 µM

OCC(F)(F)OC(F)(F)C(F)(F)OC(F)(F)CO
inactive: [1] | [2] | [3] | [4] | [5] | [6] | [7] | [10] | [9]

COCCOCCO
inactive: [1] | [2] | [3] | [4] | [5] | [6] | [7] | [8] | [9]

CCCCN(CCCC)N=O
inactive: [1] | [2] | [3] | [4] | [5] | [6] | [7] | [10] | [9]

CCOP(=S)(OCC)SCn1nnc2ccccc2c1=O
inactive: [1] | [2] | [3] | [4] | [5] | [6] | [7] | [8] | [9]

CCCCC(CC)COC(=O)c1c(Br)c(Br)c(Br)c(Br)c1C(=O)OCC(CC)CCCC (centres undefined)
inactive: [1] | [2] | [3] | [4] | [5] | [6] | [7] | [10] | [9]

CCOP(=S)(OCC)SCS(=O)(=O)CC
inactive: [1] | [2] | [3] | [4] | [5] | [6] | [7] | [10] | [9]

Cc1ccc2c(c1N)C(=O)c1ccccc1C2=O
inactive: [1] | [2] | [3] | [4] | [6] | [8] | [9]
active: [5] 20 µM | [7] 20 µM

O=c1ssc(Cl)c1Cl
active: [1] 3.99 µM | [3] 6.61 µM | [4] 3.7 µM | [5] 6.83 µM | [6] 4.48 µM | [7] 8.15 µM | [8] 3.16 µM | [9] 0.577 µM
inactive: [2]

c1ccc2c(c1)Nc1ccccc1S2
inactive: [1] | [3] | [5] | [6] | [7] | [8]
active: [2] 0.542 µM | [4] 20 µM | [9] 30.4 µM

Nc1cc2c3c(c1)C(c1ccccc1)=N[C@@H](NC(=O)c1cccnc1)C(=O)N3CC2
inactive: [1] | [2] | [3] | [4] | [5] | [6] | [7] | [10] | [9]

CCCCc1ccccc1
inactive: [1] | [2] | [3] | [4] | [5] | [6] | [7] | [8] | [9]

CC(C)(C)OOC(C)(C)C
inactive: [1] | [2] | [3] | [4] | [5] | [6] | [7] | [10] | [9]

Nc1ccc2ccccc2c1
active: [2] 12.5 µM
inactive: [1] | [3] | [4] | [5] | [6] | [7] | [8] | [9]

O=C(O)C1C(C(=O)O)C2(Cl)C(Cl)=C(Cl)C1(Cl)C2(Cl)Cl (centres undefined)
inactive: [1] | [2] | [3] | [4] | [5] | [6] | [7] | [9]

N#Cc1c(-c2ccc(Cl)cc2)[nH]c(C(F)(F)F)c1Br
active: [1] 0.865 µM | [3] 0.224 µM | [4] 20 µM | [5] 0.773 µM | [6] 30.1 µM | [7] 0.0161 µM | [9] 0.731 µM
inactive: [2]

N#Cc1cc([N+](=O)[O-])ccc1N
inactive: [1] | [2] | [3] | [4] | [5] | [6] | [7] | [9]

Nc1ccc([N+](=O)[O-])cc1Cl
active: [5] 0.0567 µM
inactive: [1] | [2] | [3] | [4] | [6] | [7] | [9]

ClC(Cl)=C(c1ccc(Cl)cc1)c1ccccc1Cl
active: [1] 28.2 µM | [3] 24 µM | [4] 3.72 µM | [5] 32.6 µM | [6] 20 µM | [7] 2.45 µM | [9] 0.742 µM
inactive: [2]

c1ccc(OP(Oc2ccccc2)Oc2ccccc2)cc1
inactive: [1] | [2] | [3] | [4] | [5] | [6] | [7] | [10] | [9]

O=P(OCC(Br)CBr)(OCC(Br)CBr)OCC(Br)CBr (centres undefined)
inactive: [1] | [2] | [3] | [4] | [5] | [6] | [7] | [10] | [9]

CCOP(=S)(S)OCC
inactive: [1] | [2] | [3] | [4] | [5] | [6] | [7] | [10]
active: [9] 12.6 µM

CN(C)C(=O)Cl
inactive: [1] | [2] | [3] | [4] | [5] | [6] | [7] | [10] | [9]

Cc1cccc(N)c1
active: [9] 0.148 µM
inactive: [1] | [2] | [3] | [4] | [5] | [6] | [7]

CCNc1nc(Cl)nc(NC(C)(C)C)n1
inactive: [1] | [2] | [3] | [4] | [5] | [6] | [7] | [9]

COP(=O)(CCC(=O)NCO)OC
inactive: [1] | [2] | [3] | [4] | [5] | [6] | [7] | [9]

CCC(C)(C)c1ccc(O)cc1
inactive: [1] | [2] | [3] | [4] | [5] | [6] | [7] | [10] | [9]

CCOP(=S)(Oc1ccc([N+](=O)[O-])cc1)c1ccccc1 (centres undefined)
active: [2] 12.9 µM | [4] 20 µM | [7] 8.08 µM | [9] 6.37 µM
inactive: [3] | [5] | [6] | [10]

CSC(C)(C)C=NO
inactive: [1] | [2] | [3] | [4] | [5] | [6] | [7] | [10] | [9]

O=[N+]([O-])c1ccc(Cl)c(Cl)c1
inactive: [1] | [2] | [3] | [4] | [5] | [6] | [7] | [10] | [9]

O=P(Oc1ccccc1)(Oc1ccccc1)Oc1ccccc1
inactive: [1] | [3] | [4] | [5] | [6]
active: [2] 29.6 µM | [7] 8.45 µM | [9] 14.2 µM

CCOP(=S)(NC(C)C)Oc1ccccc1C(=O)OC(C)C (centres undefined)
inactive: [1] | [2] | [3] | [4] | [5] | [6] | [7] | [9]

Cc1c([N+](=O)[O-])cc2c(c1[N+](=O)[O-])C(C)(C)CC2(C)C
active: [2] 7.74 µM | [5] 0.384 µM | [7] 3.32 µM | [9] 20 µM
inactive: [1] | [3] | [4] | [6]

Cc1ccc([N+](=O)[O-])cc1C
inactive: [1] | [2] | [3] | [4] | [5] | [6] | [7] | [9]

C=CC(=O)OCC(F)(F)C(F)F
inactive: [3] | [5]
active: [1] 39.8 µM and 43.6 µM | [2] 37.3 µM and 24.9 µM | [4] 34.9 µM and 29.2 µM | [6] 23.9 µM and 21.1 µM | [7] 994 nM and 23.9 µM | [9] 30 µM and 39.7 µM

CCOC(=O)c1ccccc1C(=O)OCC
inactive: [1] | [2] | [3] | [4] | [5] | [6] | [7] | [9]

CCCCOCCOP(=O)(OCCOCCCC)OCCOCCCC
inactive: [1] | [2] | [4] | [5] | [10] | [9]
active: [3] 1.99 µM | [6] 0.016 µM | [7] 0.016 µM

CCC1(c2ccccc2)C(=O)N=C(O)NC1=O (centres undefined)
inactive: [1] | [2] | [3] | [4] | [5] | [6] | [7] | [9]

[N-]=[N+]=[N-]
inactive: [1] | [2] | [3] | [4] | [5] | [6] | [7] | [9]

CCN(CC)c1ccccc1
inactive: [1] | [2] | [3] | [4] | [5] | [6] | [7] | [9]

O=C(O)C(Cl)Cl
inactive: [1] | [2] | [3] | [4] | [5] | [6] | [7] | [9]

CC(C)(C)c1ccc(O)cc1
inactive: [1] | [2] | [3] | [4] | [5] | [6] | [7] | [10] | [9]
